Experimental findings from PubChem BioAssay (NCATS) are described below.

Inconclusive results are not listed. A number with no mark means an inactive call. The source made the active and inactive calls. The call rests on the fitted dose curve; in most records, active means well fitted cell-killing curve with a large enough effect; inconclusive means small, poorly fitted or top-dose-only effect, or effect the other way; inactive means no such curve, though single readings can be large or run the other way.
Potency means the concentration at half of the fitted maximal effect.

The first assay is described as follows: Viability qHTS for spleen associated tyrosine kinase inhibitor (SYKi) naive MV4-11 cells (AID 1963823). Further: nearly all actives have a fitted effect of over 40% in size. Particulars: MV4-11 AML viability, CellTiter-Glo luminescence, 72 h; series mostly up to 45 µM. In short, it runs like this:
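Seeding of 500 SYKi-naive MV4-11 cells per well onto pre-dispensed compounds preceded a 72 hr incubation at 37 C. Luminescent CellTiter-Glo signal, read after 10 min at room temperature, reflected viable cells.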
For orientation: Quantitative high-throughput screening tests each substance at several concentrations.
In the case of `CC(NC(=O)CC(=O)O)C(=O)Nc1ccccc1C(N)=O` (stereo not given), the Potency result is “inactive”.

For `CC1CCC23COC(=O)C2=CC(O)CC3C1(C)CCc1ccoc1` (stereo not given), the Potency result was “inactive”. Consider `COc1cc(Br)c(Nc2nc(-c3c(C)nc4ncccn34)cs2)c(Br)c1`, for which the Potency is 1.16 µM (active).

Consider `C=C1CCC2C(C)(C)C(O)CCC2(C)C1CCC(C)CCO` (stereo not given), for which the Potency was 9.04 µM (active). The same measure, in the same setting: under `CCNC(=O)c1noc(-c2cc(Cl)c(O)cc2O)c1-c1ccc(OC)cc1` stands 0.0326 µM (active); under `C=C1C(=O)OC2/C=C(\COC(C)=O)CC/C=C(\C=O)CC(OC(=O)C(C)CC)C12` (stereo not given), 1.59 µM (active). Consider `C=CC(C)(O)CC/C=C(\C)C(=O)OCC1OC(OC2CCC3(C)C(CCC4(C)C3CC=C3C5CC(C)(C)C(O)CC5(C(=O)O)CCC34C)C2(C)C)C(O)C(OC2OC(CO)C(O)C(OC3OC(CO)C(O)C(OC4OC(COC5OC(CO)C(O)C(O)C5O)C(O)C(O)C4O)C3O)C2O)C1O` (stereo not given), for which the viability (% of control) is 99.5% [at 9.25 µM]. With `CC(C)c1ccc(NC(=O)c2cccs2)c(-c2nc3ccccc3[nH]c2=O)c1`, the Potency is 8.2 µM (active). Still for that read-out and setting: then `Cc1ccccc1CN1C2=NCCN2C(=O)C2=C1CCN(Cc1ccccc1)C2`, with 16.4 µM (active); and `C=C1C(=O)O[C@@H]2C[C@@]3(C)CCC[C@H](C)C3=C[C@H]12`, with 13 µM (active); and `C=C(C)[C@@H]1CC[C@]2(C)CC[C@]3(C)C(CCC4[C@@]5(C)CC[C@H](O)C(C)(C)C5CC[C@]43C)C12` (stereo not given in full), with “inactive”. Still for that read-out and setting: then `N#C/C(=C\c1ccc(O)c(O)c1)C(=O)NCCCc1ccccc1`, with 8.2 µM (active). As to `C[C@@H]1O[C@@H](O[C@H]2[C@H](OC(=O)C34CCC(C)(C)CC3C3=CCC5C6(C)CC(O)C(O[C@@H]7O[C@H](CO)[C@@H](O)[C@H](O)[C@H]7O)C(C)(C(=O)O)C6CCC5(C)C3(CO)CC4)O[C@H](C)[C@H](O)[C@@H]2O)[C@H](O)[C@H](O)[C@H]1O[C@@H]1OC[C@@H](O)[C@H](O)[C@H]1O` (stereo not given in full), the viability (% of control) is 87% [at 9.25 µM].

Another assay can be described thus: Viability qHTS for spleen associated tyrosine kinase inhibitor (SYKi) drug resistant MV4-11 cells (AID 1963824). Further: nearly all actives have a fitted effect of over 35% in size. Particulars: SYKi-resistant MV4-11 viability, CellTiter-Glo, 72 h; series mostly up to 45 µM. In outline: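 SYK-inhibitor-resistant MV4-11 AML cells were seeded at 500 per well onto compound and cultured 72 hours (37 °C, 5% CO2). CellTiter-Glo was then added, and after 10 min at room temperature, luminescence gave viability.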
Turning to `CC(C)(O)C1=CCC23COC(C2)C(O)(C(=O)O)CCC13` (stereo not given), the Potency entry was “inactive”.

Turning to `CC(=O)N1CCN([C@H]2CCN(C(=O)N(C)[C@H](C)c3cc(C(F)(F)F)cc(C(F)(F)F)c3)[C@@H](c3ccc(F)cc3C)C2)CC1`, the Potency was 8.2 µM (active).

Regarding `CC1(C)CC[C@]2(C(=O)OC3OC(CO)C(O)C(O)C3O)CC[C@]3(C)C(=CCC4[C@@]5(C)CC[C@H](OC6OC(C(=O)O)C(O)C(OC7OC(CO)C(O)C(O)C7O)C6O)C(C)(C)C5CC[C@]43C)C2C1` (stereo not given in full), the viability, % of control is 96.9% [at 9.25 µM]. Consider `CC(C)CC(=O)O[C@@H]1O[C@H](CO)[C@@H](O[C@H]2O[C@H](C)[C@@H](N[C@H]3C=C(CO)[C@@H](O[C@H]4O[C@H](CO)[C@@H](O[C@H]5O[C@H](CO)[C@@H](O[C@H]6O[C@H](CO)[C@@H](O)[C@H](O)[C@H]6O)[C@H](O)[C@H]5O)[C@H](O)[C@H]4O)[C@H](O)[C@H]3O)[C@H](O)[C@H]2O)[C@H](O)[C@H]1O`, for which the viability, % of control is 101% [at 9.25 µM]. Take `CC1OC2O[C@H]3[C@@H](OCC(O)[C@H]3O)OC(=O)C34CCC(C)(C)CC3C3=CCC5C6(C)CC(O)C(OC7OC(CO)C(O)C(O)C7O[C@@H]7OC[C@H](OC(=O)CC(C)(O)CC(=O)OC1C(OC1OCC(O)C(O)C1O)C2O)[C@@H](O)[C@H]7O)C(C)(CO)C6CCC5(C)C3(C)CC4` (stereo not given in full): the Potency is 7.09 µM (active). As for `COC(=O)c1cc(OC)c(O[C@@H]2O[C@@H](C)[C@H](O)[C@@H](O)[C@H]2O)c(OC)c1`, the Potency result was “inactive”. As to `Cc1cnc(NC(=O)Nc2cc(Br)c(C)cc2OCC2CNCCO2)cn1` (stereo not given), the Potency is 0.82 µM (active). On the same count and under the same terms, under `CC(=O)c1c(O)cc2cccc3c2c1CC(C)(O)O3` (stereo not given) stands “inactive”; under `C/C1=C\C[C@H](O[C@@H]2O[C@H](CO)[C@@H](O)[C@H](O)[C@H]2O)/C(C)=C/[C@H]2OC(=O)[C@H](C)[C@@H]2CC1`, “inactive”; under `COC(=O)c1ccnc(-c2cc(C(=O)Nc3ccc(C4(N)CC4)cc3)ccn2)c1`, “inactive”.

On to `C#CCN(Cc1cc2c(=O)[nH]c(C)nc2cc1Br)c1ccc(C(=O)NCc2cccnc2)cc1`, for which the Potency result was “inactive”. As to `CC1(CO)CC[C@]2(C(=O)O[C@@H]3O[C@H](CO)[C@@H](O)[C@H](O)[C@H]3O)CC[C@]3(C)C(=CCC4[C@@]5(C)C[C@H](O)[C@H](O[C@@H]6OC[C@@H](O)[C@H](O)[C@H]6O)[C@@](C)(CO)C5CC[C@]43C)C2C1` (stereo not given in full), the viability, % of control is 101% [at 9.25 µM].
